Reference: the supplement of paper PMC3334620
The full ranking holds about 33,000 sequences; the median of “E-score (-0.5 to 0.5)” is about -0.016, and the highest 2% start at about 0.31. Many of the other results were omitted from the sample, so the highest values are more common in it than they were.

The sequences below were run against Cst6 (UniProt P40535) (assay: PBM E-score (8-mer binding enrichment) (E-score (-0.5 to 0.5)); higher = stronger / more preferred TF binding). Conditions: protein concentration: 200 nM; construct: GST-DNA-binding domain.
UniProt P40535, sequence (P40535 whole entry, the tested form may be a part): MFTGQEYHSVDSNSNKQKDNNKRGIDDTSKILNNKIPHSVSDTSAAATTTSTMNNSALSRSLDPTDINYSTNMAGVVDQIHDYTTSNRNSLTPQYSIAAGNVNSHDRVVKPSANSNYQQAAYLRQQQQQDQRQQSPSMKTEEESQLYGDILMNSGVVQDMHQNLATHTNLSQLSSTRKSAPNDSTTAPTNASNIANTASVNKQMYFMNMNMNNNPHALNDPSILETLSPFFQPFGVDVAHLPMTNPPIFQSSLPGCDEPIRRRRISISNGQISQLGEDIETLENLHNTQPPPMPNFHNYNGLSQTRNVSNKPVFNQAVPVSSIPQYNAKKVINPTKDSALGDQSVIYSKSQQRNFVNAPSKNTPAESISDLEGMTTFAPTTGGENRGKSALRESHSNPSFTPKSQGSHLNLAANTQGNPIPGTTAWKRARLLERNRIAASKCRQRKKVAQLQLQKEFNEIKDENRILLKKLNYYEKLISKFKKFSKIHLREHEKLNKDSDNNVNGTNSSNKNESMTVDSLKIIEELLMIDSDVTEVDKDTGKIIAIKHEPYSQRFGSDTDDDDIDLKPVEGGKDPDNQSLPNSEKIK
Summary of the method: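 Yeast transcription factors, full-length or as DNA-binding domains, were expressed with a GST tag using PURExpress in vitro transcription/translation. At about 100-200 nM they were applied to universal all-10-mer Agilent arrays, double-stranded by primer extension on fresh or once-stripped slides. Fluorescent anti-GST detected bound protein, and masliner normalised the scans. E-scores for ungapped eight-base words, pooled with reverse complements, came from the Universal PBM Analysis Suite.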

First: GACGTAAA
Second: AACGTAGC
The “PBM E-score” value of the first is higher: 0.374 for the first, 0.0195 for the second.

First: AACGTAAA
Second: CACCCTCA
The “PBM E-score” value of the first is higher: 0.274 for the first, -0.212 for the second.

Going from AAGTTCAC to GACTTGAA, the “PBM E-score” value falls from -0.0134 to -0.171.

Compared with AGCTGTGA, TCGGAAAA is lower in “PBM E-score” value: 0.135 for the first, 0.113 for the second.

Compared with AGTCTAGA, CTCGGACC is lower in “PBM E-score” value: -0.124 for the first, -0.18 for the second.

First: GGGCTGGA
Second: CATGCGTA
The “PBM E-score” value of the first is lower: -0.295 for the first, 0.15 for the second.

First: TGCGTAAA
Second: TACGTAAA
The “PBM E-score” value of the first is lower: 0.218 for the first, 0.42 for the second.

First: AACGTACC
Second: GACGTAAC
The “PBM E-score” value of the first is lower: -0.185 for the first, 0.46 for the second.

Compared with GACGTAGC, CACGTAAC is higher in “PBM E-score” value: 0.166 for the first, 0.262 for the second.

Going from CACGTACC to TCCGTAAA, the “PBM E-score” value falls from -0.0025 to -0.0237.

Compared with GACGTACC, GCTTGATA is lower in “PBM E-score” value: 0.349 for the first, 0.162 for the second.

Going from CCCGCTCA to CCGCAGGA, the “PBM E-score” value falls from -0.0513 to -0.234.

Compared with AATCGGGT, TCTCGGCA is lower in “PBM E-score” value: 0.191 for the first, -0.0951 for the second.

First: GCAGCCCC
Second: GGGTGTAC
The “PBM E-score” value of the first is lower: -0.349 for the first, -0.185 for the second.

First: AGTACATC
Second: ATTACATC
The “PBM E-score” value of the first is lower: -0.0114 for the first, 0.433 for the second.

Going from CTCACATC to GTTACATA, the “PBM E-score” value rises from 0.0865 to 0.228.

Going from ATTACATA to ATTACATG, the “PBM E-score” value falls from 0.396 to 0.245.

First: CTTACATA
Second: ATTACACC
The “PBM E-score” value of the first is higher: 0.25 for the first, 0.089 for the second.

Compared with ATTACACG, ATTACAAC is higher in “PBM E-score” value: 0.205 for the first, 0.226 for the second.

First: CTTACATC
Second: ATTACACA
The “PBM E-score” value of the first is higher: 0.365 for the first, 0.318 for the second.

Compared with GAGACCCC, AACCCACC is higher in “PBM E-score” value: -0.279 for the first, 0.0456 for the second.

Compared with CTTTAGAA, AATCCGAG is lower in “PBM E-score” value: 0.0739 for the first, -0.0702 for the second.

First: ATCAAGGA
Second: AAGGGGCA
The “PBM E-score” value of the first is higher: -0.0436 for the first, -0.178 for the second.

First: ATGATAAC
Second: CTGATATA
The “PBM E-score” value of the first is higher: 0.263 for the first, 0.179 for the second.

Going from ATGATAAA to ATGATATG, the “PBM E-score” value falls from 0.307 to 0.269.

First: ATGATATA
Second: GTGATAAA
The “PBM E-score” value of the first is higher: 0.31 for the first, 0.201 for the second.

Compared with ATCAAATG, GATATTAA is higher in “PBM E-score” value: 0.0892 for the first, 0.201 for the second.

Compared with TATATTAA, AATATTAT is lower in “PBM E-score” value: 0.336 for the first, 0.242 for the second.

First: AATATTAA
Second: CATATTAA
The “PBM E-score” value of the first is higher: 0.334 for the first, 0.234 for the second.

Going from AATATTAG to TGGATCAA, the “PBM E-score” value falls from 0.185 to 0.125.

First: CCTAGTAA
Second: CAAAGCTA
The “PBM E-score” value of the first is lower: -0.194 for the first, 0.0247 for the second.

Compared with GTCATTTA, GACATTTA is lower in “PBM E-score” value: 0.368 for the first, 0.115 for the second.

First: ATCATTTG
Second: GTCATTAA
The “PBM E-score” value of the first is lower: 0.165 for the first, 0.394 for the second.

Compared with ATCATTTA, ATCATTTC is lower in “PBM E-score” value: 0.335 for the first, 0.246 for the second.

Compared with CTCATTAA, ATCATTAA is higher in “PBM E-score” value: 0.0741 for the first, 0.28 for the second.

Compared with CTCATTTA, CCGCTCCA is lower in “PBM E-score” value: 0.141 for the first, -0.152 for the second.

First: ACCCCCCC
Second: ATTGACAG
The “PBM E-score” value of the first is lower: -0.357 for the first, 0.0614 for the second.

Compared with ATGACGGG, CTGACGGA is lower in “PBM E-score” value: 0.258 for the first, 0.165 for the second.

Compared with AAGACGGA, CTGACGGC is higher in “PBM E-score” value: 0.00374 for the first, 0.111 for the second.

First: GCGACGGA
Second: ATGACGGC
The “PBM E-score” value of the first is lower: -0.224 for the first, 0.365 for the second.

Going from GTGACGGA to ATGACGGA, the “PBM E-score” value rises from 0.352 to 0.417.

Compared with ACGACGGA, CGCATAAG is higher in “PBM E-score” value: 0.0762 for the first, 0.102 for the second.

Going from CGTACGGA to GAAAGCGC, the “PBM E-score” value falls from 0.168 to -0.00012.

Compared with CCAAACCC, CTGACAGC is lower in “PBM E-score” value: -0.126 for the first, -0.148 for the second.

Compared with ATGACACC, ATGACAAC is higher in “PBM E-score” value: 0.228 for the first, 0.302 for the second.

Compared with ATGACATC, CGGACATC is lower in “PBM E-score” value: 0.478 for the first, -0.196 for the second.

First: CTGACATC
Second: CAGAGGAG
The “PBM E-score” value of the first is higher: 0.307 for the first, -0.0824 for the second.

First: CCTTACCC
Second: CCAGAAGG
The “PBM E-score” value of the first is higher: -0.0626 for the first, -0.0896 for the second.

Going from CCGCGCGC to GCGCGCGA, the “PBM E-score” value falls from 0.151 to 0.0433.

Going from GCGCGCGC to CCGCGCGA, the “PBM E-score” value falls from 0.345 to 0.255.

Going from CCGCGCGG to ACGCGCGC, the “PBM E-score” value falls from 0.382 to 0.175.

In the case of AGCCCCAA, the “PBM E-score” value was -0.281.
